Bioassay records: PubChem BioAssay, National Center for Advancing Translational Sciences (NCATS)
The list is not random: actives were taken first. Their share in the collection is about 2.2%.
FUS suppressor: FUS proteinopathy suppression in yeast | S. cerevisiae FUS-expressing, growth rescue, OD600, 24 h | Potency, µM (doses to about 76.6 µM), actives largely listed as activators | actives 0.24% (n = 390,000);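 note: plate controls were DMSO vehicle for no effect and reference control for full effect; nearly all actives have a fitted effect of over 55% in size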
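Steps: raffinose overnight preculture; dilution to OD 0.005 in 2% galactose minimal medium; compound addition (concentration series); 24hr at 30C, 99% humidity; absorbance read at 600 nm.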
TDP-43 yeast inh: rescues yeast growth from TDP-43 toxicity; TDP-43 expressing yeast growth rescue, BacTiter-Glo, 24 h; Potency, µM (highest dose often 46.1 µM), without a hit: at the top dose growth rescue (activation), usual class: activators; actives 1.8% (n = 410,000); note: % of control where 0% means no effect; nearly all actives have a fitted effect of over 50% in size
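In this qHTS, compounds that restore growth of yeast expressing TDP-43 appear as activators. Cells (OD600=0.02, galactose medium, raffinose-pregrown) are incubated with compound 24 hr at 30 deg C and growth is quantified by BacTiter-Glo.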
Abeta yeast res: compounds reversing amyloid beta toxicity in yeast; yeast expressing A-beta42, growth rescue, OD600, 48 h; response scale: 0% DMSO, 100% iron-clioquinol control; Potency, µM (doses to about 46.1 µM), actives largely listed as activators; actives 0.063% (n = 410,000); AID 1347071; note: nearly all actives have a fitted effect of over 55% in size
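Yeast growth medium received pinned compounds, then yeast cells expressing toxic A-beta were added; plates incubated at 30 C for 48 hr. Growth read as absorbance at 600 nm, normalized to DMSO and equimolar FeCl3 plus clioquinol controls.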
aSyn rescue: rescues yeast growth from alpha-synuclein toxicity; Yeast expressing alpha-synuclein, growth rescue, BacTiter-Glo, 24 h; Potency, µM (titrated, usually from 46.1 µM), for the others: at the highest dose growth rescue (activation), hits mostly activators; actives 0.14% (n = 370,000); AID 652106; note: % of control where 0% means no effect; nearly all actives have a fitted effect of over 65% in size
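Rescue of yeast growth: cells expressing toxic alpha-synuclein, induced in galactose at OD600 0.02, incubated with compound 24 h at 30 C. ATP luminescence quantified growth; inhibitors of toxicity appear as activators.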
Mito fusion yeast: mitochondrial division inhibition or fusion activation; S. cerevisiae fusion-defective mutant growth rescue, CellTiterGlo 48 h; Potency, µM (doses to about 46.1 µM), without a hit: at the top dose growth rescue (activation), most hits filed as activators; actives 0.23% (n = 320,000); AID 485298; note: % of control where 0% means no effect; nearly all actives have a fitted effect of over 45% in size
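S. cerevisiae fusion-defective temperature-sensitive mutants (e.g. fzo1-1, mgm1-5) grown 48 h at 37C in YPEG (ethanol/glycerol non-fermentable) medium with 23 nl compound per well; growth rescue read as CellTiterGlo luminescence.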
Starred values were filed as active, the others as inactive; i = inactive; ? = inconclusive; nt = not tested or not shown; [ ] = remark or other dose. Calls come from the whole dose curve; as a rule, active = well fitted curve in the direction sought with a large enough effect; inconclusive = small, poorly fitted or top-dose-only effect, or another doubt; inactive = no such curve, though single readings can be large; an effect the other way counts as inactive or inconclusive. Potency is the fitted concentration of half-maximal effect.

SMILES	FUS suppressor	TDP-43 yeast inh	Abeta yeast res	aSyn rescue	Mito fusion yeast
Cc1ccc(OCC(=O)N/N=C\c2c(C)[nH]n(-c3ccccc3)c2=O)c([N+](=O)[O-])c1	?	0%	?	20µM*	-2%
CSCC(=O)Nc1nc(-c2ccc3c(c2)OCCO3)cs1	i	?	i	-11%	6%
O=C(O)CSc1nc(-c2ccc(Cl)cc2)nc2c1oc1ccccc12	i	-90%	i	-32%	8.9µM*
Cc1nn(C)c(C)c1/C=C/C(=O)c1ccc(Cl)cc1Cl	i	25µM*	i	10%	-30%
COCCCN1C(=O)[C@H](CC(=O)NCc2cccc3ccccc23)[C@]2(C(=O)OC)CCCCC=C12	i	nt	nt	nt	nt
CCOC(=O)C(=O)Nc1nccs1	i	-5%	i	8%	-8%
CCc1sc(C(=O)Nc2nc(-c3ccccn3)cs2)cc1C	?	?	i	4.5µM*	nt
O=C(NCCc1csc2nc(-c3ccccc3F)nn12)C(=O)Nc1cc(F)ccc1F	i	?	i	nt	nt
COc1ccc(N2CCN(C(=O)CCc3c(C)nc4c(-c5ccccc5)c(C)nn4c3C)CC2)cc1	?	22µM*	i	nt	nt
CC(C)c1ccc(C(=O)CSc2n[nH]c(-c3ccncc3)n2)cc1	i	35µM*	i	15%	2%
O=C1c2ccccc2C(=O)N1CCc1c(-c2ccccc2)[nH]c2ccccc12	i	11µM*	i	10%	nt
CCOc1ccc(C(=O)CSCC(=O)O)cc1	i	11%	i	13%	-1%
C=CCN1C(=O)[C@@H](CC(=O)NCc2ccc(C)o2)[C@]2(C(=O)OC)CCCCC=C12	i	nt	nt	nt	nt
CN=C1S/C(=C/c2cc(C)n(Cc3ccccc3)c2C)C(=O)N1C	i	nt	nt	nt	nt
O=[N+]([O-])c1nn(-c2ccc3c(c2)OCCO3)n(O)c1=NC1CCCC1	i	5µM*	i	0%	13%
C=CCNC1=C(Cl)C(=O)N(c2cccc(Cl)c2Cl)C1=O	i	16µM*	i[9.22 µM]	20%	-5%
N/C(=N\C(=S)Nc1ccccc1)c1ccccc1	i	?	?	-11%	-6%
COC(=O)C1CN(Cc2cn(CCC3OCCO3)nn2)CCS(=O)(=O)N1Cc1ccc(Cl)cc1 (stereo not drawn)	i	nt	nt	nt	nt
O=C(CSc1ncccn1)N/N=C/c1ccc2c(c1)OCO2	i	-4%	i	-6%	2%
CN(Cc1ccccc1)c1nc(-c2cccc([N+](=O)[O-])c2)nc2ccccc12	i	14µM*	i	-11%	15%
CCOc1cc(S(=O)(=O)NCc2ccc3c(c2)OCO3)c(C)cc1C	i	19%	i	7%	15%
CC(=O)N1CCc2c(sc3c2c(=O)n(Cc2ccccc2)c(=O)n3Cc2ccccc2Cl)C1	i	16µM*	i	nt	nt
Cc1ccc(CNc2ncnc3onc(-c4ccc(F)cc4)c23)cc1	i	3%	i	nt	nt
S=C(NCCSCc1c(Cl)cccc1Cl)Nc1ccccc1	i	10µM*	i	4%	-3%
Cc1ccc(Nc2nc3ccccc3s2)c(C)c1	i	25µM*	i	-1%	?
SMILES	FUS suppressor	TDP-43 yeast inh	Abeta yeast res	aSyn rescue	Mito fusion yeast
COC(=O)[C@]12C[C@H](CC(=O)NCC3CCCCC3)C(=O)N(Cc3ccc4c(c3)OCO4)C1=C[C@H](C(C)C)O[C@@H]2C1CC1	14µM*	nt	nt	nt	nt
O=C(CSc1ccc([N+](=O)[O-])cn1)Nc1nccs1	i	0%	i	-5%	-4%
O=C(NC(=S)Nc1ccc(-c2ccccc2)cc1)c1ccccc1	i	-7%	i	14%	nt
CSc1ccc(Cl)c(C(=O)N2CCOc3ccccc32)c1	i	?	i	1%	-8%
CCNc1nc(-c2sc(NC(=O)C(C)(C)C)nc2C)c(-n2cc(-c3ccccc3)nn2)s1	i	28µM*	i	1%	nt
CC(=O)Oc1ccc(/C=C2/CCc3ccccc3C2=O)cc1	i	11µM*	i	-30%	-2%
COc1ccc(Cl)cc1Cn1c(C)c(C(=O)NCc2ccc(F)cc2)sc1=O	?	20µM*	i	?	nt
O=c1c2c3c(sc2nc(NCCO)n1CCc1ccccc1)CCCCC3	?	14µM*	i	-12%	20µM*
O=S(=O)(CC1NCc2ccccc21)NCc1ccc(F)cc1 (stereo not drawn)	i	nt	nt	nt	nt
CCCC[C@H](CCCc1ccc(F)cc1)CCC(=O)N(c1ccccc1)c1ccccc1	i	nt	nt	nt	nt
NC(=O)C1CCN(c2ncc(Br)s2)CC1	i	nt	nt	nt	nt
O=C(O)c1ccc(O)c(O)c1	i	12%	i	3%	1%
O=C(CN1C(=O)CCSc2ccc(S(=O)(=O)N3CCCC3)cc21)Nc1cccc(Cl)c1	i	14%	i	nt	nt
Cc1ccc(SCCNC(=S)Nc2cc(C)ccc2C)cc1	i	14µM*	?	4%	13%
CSc1ccc(C2Nc3ccccc3-c3cc(C)nn32)cc1 (stereo not drawn)	?	18µM*	i	-1%	7%
Cc1nc2c(nc1C)C(=O)c1ccccc1C2=O	nt	18µM*	i	-9%	nt
Cc1c(C(=O)NC2CCN(Cc3ccccc3)C2)oc2c(Cl)cccc12 (stereo not drawn)	i	-26%	i	-6%	3.5µM*
CC1=C(C(=O)N(C(C)C)C(C)C)CC(CC(=O)NCc2cccc3ccccc23)C(=O)N1Cc1ccc(F)cc1 (stereo not drawn)	18µM*	-4%	i	?	nt
Cc1ccc(-c2cc(C(=O)N/N=C/c3ccc([N+](=O)[O-])o3)c3ccccc3n2)o1	i	-16%	i	1%	-8%
COc1cccc(/C=C2\CC3(OC(=O)c4cccc(F)c4)CCCN2C3)c1 (stereo not drawn)	i	nt	nt	nt	nt
COc1cccc(C(=O)OCC(=O)NCCNC(=O)COC(=O)c2cccc(OC)c2OC)c1OC	nt	4%	i	9%	-2%
CN(C(=O)Cn1ncc2c1-c1ccccc1OC2)c1ccc(Br)cc1	i	18µM*	i	nt	nt
